Assay outcomes as filed in PubChem.
Beta apoptosis: blocks beta cell apoptosis; INS-1E cytokine-induced death, ATP luminescence, 48 h; percent of positive-control rescue, neutral wells zero; protection from apoptosis, % (concentration not given with the values); actives 0.8% (n = 300,000);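 active = Every replicate reaches about 75%, or at least half do and their mean reaches it too, limit read from the data; inconclusive = At least half of replicates reach the limit but their mean does not; inactive = Under half of replicates reach the limit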;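 also: 0% = cytokine-treated negative control wells and 100% = positive control rescue; higher means more ATP so stronger rescue from cytokine killing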
CSC inhib: blocks cancer stem cells; cancer stem cell-like cells viability, luminescence; inhibition, % at 7.5 µM; actives 1.1% (n = 300,000); AID 2717; in the data active = inhibition above about 75%; inconclusive = no clear call, values can overlap the other calls; tested in HMLE shEcad cells
Bfl-1 A1 inh: inhibitors of the anti-apoptotic protein A1, read as caspase activation. AID 2462. caspase activation, % (test concentration not listed). actives 0.066% (n = 330,000). MEF A1-2A-BIM cells, Caspase-Glo 3/7 luminescence, 3 h; percent of clofoctol response, vehicle zero;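 active = over half of replicate activation scores above 10%, or exactly half above 10 with the replicate mean above 10; inconclusive = replicate mean below 10 yet half the replicates above 10; inactive = over half of replicates below 10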
aSyn 5UTR inh: 5' untranslated region of α-synuclein, MLPCN primary screen; alpha-synuclein 5'UTR reporter, inhibitor activity; inhibition, % (tested at 7.5 µM); actives 0.82% (n = 300,000); in the data active = inhibition above about 60%; inconclusive = no clear call, values can overlap the other calls;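 also: H4 neuroglioblastoma cells stably carrying SNCA 5'UTR luciferase fusion; 0% = DMSO wells and 100% = positive control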
Mdm2 MdmX PPI: disrupts the human Mdm2-MdmX interaction; SaOS-2 split-luciferase Mdm2/MdmX complementation, luminescence; inhibition, % at 8 µM; actives 3% (n = 330,000); AID 485346;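 active = inhibition of at least 50% at 8 µM in the primary screen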
Mdm2 MdmX conf: human Mdm2/MdmX binding inhibition, confirmed; luminescent assay; shares compounds with Mdm2 MdmX PPI; inhibition, % at 8 µM; AID 489028; actives 55% (n = 10,000); in the data active = inhibition above about 40%
FLuc counter: counter-screen for Mdm2/MdmX inhibitors: full-length luciferase | shares compounds with Mdm2 MdmX PPI | inhibition, % at 8 µM | SaOS-2 full-length luciferase counterscreen, luminescence | actives 77% (n = 6,200);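 active = mean inhibition at 8 µM reaching about 37%, which flags the compound as non-specific, limit read from the data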;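 also: p53-null SaOS-2 cells with luciferase driven by a doxycycline-inducible promoter; compound on cells about two nights before reading with doxycycline added after day one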
* marks the source's active call; other numbers are inactive results; u = inconclusive; x = not tested or not shown. In the library only some 4.1% were active in any assay of this set; here they are far more common.

SMILES	Beta apoptosis	CSC inhib	Bfl-1 A1 inh	aSyn 5UTR inh	Mdm2 MdmX PPI	Mdm2 MdmX conf	FLuc counter
CN(C)c1nc(-c2ccccn2)nnc1-c1ccccc1	5	-9	0	79*	76*	4	x
Cc1cccc(CN2C(=O)[C@H]3Cc4c([nH]c5ccccc45)C(C)(C)N3C2=O)c1	5	4	0	1	16	x	x
COc1ccc(NC(=O)CSc2nc3c([nH]c4ccccc43)c(=O)n2C)c(OC)c1	0	-8	1	36	60*	20	x
CCOC(=O)N1CCN(CC(=O)Nc2nnc(C(F)(F)F)s2)CC1	-12	-3	-1	-15	-4	x	x
CC(C)c1ccc(NC(=O)CSc2n[nH]c(=O)n2-c2cccnc2)cc1	-2	1	0	3	23	x	x
O=C(c1ccc(-c2cc(O)c3ncccc3c2)cc1)N1CCNCC1	-2	x	1	x	35	x	x
Cc1cc(C)cc(OC(=O)CS(=O)c2ccc(C(F)(F)F)cc2[N+](=O)[O-])c1 (centres undefined)	-26	39	0	-29	50*	40*	55*
N/C(Cc1ccc(Cl)cc1)=N\OC(=O)c1ccc2ccccc2c1	3	-5	u	-19	99*	6	x
O=C(OCc1nnc(-c2ccc(Cl)cc2)o1)c1ccc(O)cc1	-8	-13	0	-9	4	x	x
COc1cc(C(=O)NCC(=O)NCC(c2ccco2)N2CCCCC2)cc(OC)c1OC (centres undefined)	4	x	-1	x	-17	x	x
CC(=O)Nc1nonc1-c1nc2ccccc2n1Cc1nnc(C)o1	0	-14	1	-19	19	x	x
O=C(c1c(F)cccc1F)N1CCCC(c2nc(-c3ccc(F)cc3)no2)C1 (centres undefined)	1	3	1	-36	1	x	x
Cc1cccc(C)c1NC1=C(Cl)C(=O)OC1OC(C)C (centres undefined)	1	23	1	8	18	x	x
C=CCNC(=O)N1CCC(c2nc3ccccc3s2)CC1	1	-9	2	8	-23	x	x
CSc1nc(Cl)c(C#N)c(-c2ccc(C)cc2)n1	3	11	1	19	11	x	x
COc1cc(C(=O)OCCCN2CCCN(CCCOC(=O)c3cc(OC)c(OC)c(OC)c3)CC2)cc(OC)c1OC	x	-7	1	-25	61*	41*	86*
CCOC(=O)[C@H]1[C@H]2COc3ccc(OC)cc3[C@@H]2N2C(=O)CN(C)C(=O)[C@@]12C	-3	-17	2	x	9	x	x
O=C(NCCN1CCOCC1)C(=O)NCC1OCCCN1S(=O)(=O)c1cc(F)ccc1F (centres undefined)	-6	1	0	-5	17	x	x
O=C(NCCc1ccccc1)C1CCC(Cn2c(=O)c3ccccc3n(Cc3cccc(Cl)c3)c2=O)CC1 (centres undefined)	14	0	1	3	54*	0	x
COc1cc(-c2onc3ccc(Br)cc23)cc(OC)c1OC	11	-17	0	66*	50*	52*	60*
Oc1ccc(N2CCN(C(=S)NCCc3ccccc3)CC2)cc1	3	1	2	11	17	x	x
O=S(=O)(Nc1nc2ccccc2nc1Nc1ccc2c(c1)OCO2)c1ccc(F)cc1	27	0	0	-15	50*	27	x
Cc1ccc(NC(=O)c2nc[nH]c2C(=O)NCCCNC(=O)c2[nH]cnc2C(=O)Nc2ccc(C)cc2)cc1	38	113*	0	x	68*	32	x
O=CN/N=C/c1c(O)ccc2ccccc12	58	16	1	50	50*	30	x
Cc1ccc(CNC(=O)C2CCC(=O)N(C3CC3)C2)cc1 (centres undefined)	1	-14	0	-10	32	x	x
SMILES	Beta apoptosis	CSC inhib	Bfl-1 A1 inh	aSyn 5UTR inh	Mdm2 MdmX PPI	Mdm2 MdmX conf	FLuc counter
CCC(C)Sc1ccc(-c2nc3ccc(C)cn3c2NCc2ccccc2)cc1OC (centres undefined)	97*	-13	0	-21	97*	57*	39*
O=C(COC(=O)/C=C/c1ccccc1[N+](=O)[O-])NNC(=O)c1ccc(F)cc1	x	x	x	x	19	x	x
CC(=O)N1CCC2(CC1)C/C(=N\NC(=S)Nc1ccccc1F)c1cc(O)ccc1O2	1	7	0	-12	67*	32	96*
Cc1cc(C)n2nc(SCc3cccc(S(=O)(=O)N(C)C)c3)nc2n1	x	17	0	36	-24	x	x
Cc1ccc(S(=O)(=O)NNC(=O)CCC(=O)Nc2ccccc2Cl)cc1	-2	7	0	x	-8	x	x
CC(C)=CCC12Oc3cc(O)ccc3C1(O)Oc1cc(O)c([C@H]3C=C(C)CC(c4ccc(O)cc4O)[C@H]3C(=O)c3ccc(O)cc3O)c(O)c1C2=O (some centres undefined)	-2	-10	0	13	68*	2	x
O=C(Cc1ccccc1)Nc1ccc2oc(-c3cccnc3)nc2c1	3	-2	1	-33	-23	x	x
O=C1c2cccc3cccc(c23)C(=O)N1c1ccccn1	-13	-4	1	32	-4	x	x
Cc1c(C(=O)N2CCN(Cc3ccc4c(c3)OCO4)CC2)sc2ncnc(N3CCN(c4ccccc4F)CC3)c12	-7	-4	0	-7	63*	23	x
O=C1c2ccccc2[C@@H]2C[C@@H](O)[C@H](Nc3cccc4ccccc34)CCN12	x	x	x	x	22	x	x
COc1cccc2cc(C(=O)Nc3cc(C)cc(C)c3)/c(=N/NS(=O)(=O)c3ccccc3)oc12	-3	-9	0	-5	78*	8	x
CC1CCN(C(=O)Cn2c3ccccc3c3nc4n(c(=O)c32)CCS4)CC1	4	-5	0	8	14	x	x
CCN1C(=O)c2ccccc2Sc2ccc(C(=O)NCCCN3CCCCC3)cc21	1	4	-1	19	51*	10	x
CSc1ccc(S(=O)(=O)N2CCC(C(=O)NC3CC3)CC2)cc1	0	-20	0	6	6	x	x
CCOc1ccc(-c2nnc(NC(=O)c3ccc(OCC(C)C)c(OC)c3)o2)cc1	0	103*	-1	u	57*	57*	15
COc1cc(OC)cc(-c2nnc(NC(=O)CCS(=O)(=O)c3ccc(C)cc3)o2)c1	-7	x	-1	8	51*	61*	72*
CC(=O)C[C@H](O)CC(=O)[C@H]1OC(=O)CCCCCCCc2ccccc21	-5	13	0	x	20	x	x
Cc1cc2ccccn2c1C(=O)c1ccc([N+](=O)[O-])o1	-62	u	0	-147	64*	26	x
O=C(Nc1nnc(-c2ccccc2SCc2ccccc2)s1)Nc1ccccc1F	17	-2	0	-28	76*	17	x
Cc1ccc(C(=O)C(c2ccccc2)N2Cc3ccccc3C2=N)cc1 (centres undefined)	17	111*	-1	-13	79*	18	x
